Experimental data reported in PubChem BioAssay AID1974 (The Scripps Research Institute Molecular Screening Center, 2009).
About 3,200 (1.1%) of roughly 300,000 compounds were called active. What follows is part of a selection rich in actives, with near analogues and random picks from the rest. A number with no mark means an inactive call.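 The calls were made as follows: active = inhibition above the campaign mean inhibition plus 3 SD (cut at about 35% in these data); inactive = the rest.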

Each compound was assayed against Glutathione S-transferase omega-1 (Homo sapiens) (UniProt P78417) (assay: human GSTO1 enzyme inhibition – biochemical, fluorescence polarization, counter-screen for RBBP9 inhibitor project, primary screen (AID 1974;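 also: 0% = GSTO1-1 with DMSO and 100% = wells lacking GSTO1-1 enzyme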)). Conditions: recombinant GSTO1, activity-based probe fluorescence polarization; at 5.96 µM; stronger effect = higher value.
Chain of Glutathione S-transferase omega-1 (Homo sapiens) (P78417 whole entry, looked up): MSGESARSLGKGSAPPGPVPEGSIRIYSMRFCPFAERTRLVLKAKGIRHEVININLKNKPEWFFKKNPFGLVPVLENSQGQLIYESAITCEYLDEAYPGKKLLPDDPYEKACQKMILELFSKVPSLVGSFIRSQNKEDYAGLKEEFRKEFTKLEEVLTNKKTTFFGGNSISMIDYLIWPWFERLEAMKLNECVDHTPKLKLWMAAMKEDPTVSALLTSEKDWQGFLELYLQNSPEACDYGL

| SMILES | inhibition |
| --- | --- |
| Cc1ccc(C)c(-c2nnc(NC(=O)CS(=O)(=O)c3ccccc3)o2)c1 | 9.44% |
| CN1CCN(/N=C2/C(=O)Nc3ccc([N+](=O)[O-])cc32)CC1 | 37.1% (active) |
| COc1ccccc1CN1CC(C(=O)NCCc2cn[nH]c2)CCC1=O (stereo not drawn) | -2.71% |
| CCOC(=O)N1CCC(c2cc(=O)n(-c3ccccc3)[nH]2)CC1 | 37.3% (active) |
| COc1cc(/C=N/NC(=O)c2cc(-c3ccccc3C)nc3ccccc23)cc(OC)c1O | 3% |
| Cc1nc2ncnn2c(C)c1CCC(=O)N1CCN(C(=O)c2ccco2)CC1 | 50.8% (active) |
| CCC(Oc1ccccc1C)C(=O)Nc1ccc(S(=O)(=O)Nc2cc(C)on2)cc1 (stereo not drawn) | -0.82% |
| COC(=O)c1cccc(NC(=O)CN2CCC(NC(=O)c3cc(OC)c(OC)c(OC)c3)CC2)c1 | 48.5% (active) |
| COC(=O)c1ccc(CSc2nnc(NC(C)C)s2)cc1 | -6.8% |
| O=C(Oc1ccc(-c2nnco2)cc1)c1ccc(F)c(S(=O)(=O)N2CCOCC2)c1 | 3.94% |
| Cc1cccc(NS(=O)(=O)c2cc(Cl)ccc2Cl)n1 | -9.4% |
| COc1ccc(N2CCN(C(=O)CCNC(=O)c3ccc(Br)cc3)CC2)cc1 | -8.57% |
| COc1ccc(N(C(=O)c2cccnc2)S(=O)(=O)c2ccc(OC)c(OC)c2)cc1 | 8.53% |
| O=C(NCCCc1ccccc1)C1CCC(=O)N(CCc2ccc(Cl)cc2)C1 (stereo not drawn) | -1.06% |
| O=C(CCn1c(SCC(=O)c2ccccc2)nc2ccccc2c1=O)NCc1ccc(F)cc1 | 62.5% (active) |
| Cc1cccn2c(=O)nc(SCC(=O)NCc3ccccc3Cl)nc12 | 0.44% |
| CCN(CC(=O)NCc1cccs1)C(=O)c1ccc(OC)c(S(=O)(=O)N2CCOCC2)c1 | 11.9% |
| O=C(Nc1ccccc1)O/N=C1\CCCCC1c1ccc([N+](=O)[O-])cc1[N+](=O)[O-] (stereo not drawn) | -4.23% |
| Cc1ccc(/C=N/NC(=O)CN2CCN(Cc3ccccc3)CC2)s1 | -7.48% |
| O=[N+]([O-])c1ccc(N/N=C2/CCCCC2c2ccccn2)c([N+](=O)[O-])c1 (stereo not drawn) | 27.8% |
| Cc1ccc(S(=O)(=O)N2[C@@H](c3ccccc3F)C(C(=O)O)=CC[C@H]2c2ccc(Cl)cc2)cc1 | -60.4% |
| COc1ccccc1C1C(C#N)=C(N)Oc2c1c(-c1ccccc1)nn2-c1ccccc1 (stereo not drawn) | 59.1% (active) |

| SMILES | inhibition |
| --- | --- |
| COc1ccc(-c2c(NC(=O)c3ccco3)oc3ccc(Cl)cc3c2=O)cc1 | -7.76% |
| Cc1cc(C(=O)N/N=C/c2ccccc2[N+](=O)[O-])c(C)o1 | -0.23% |
| COc1cccc(N(C(=O)C2COc3ccccc3O2)C(C(=O)NC2CCCCC2)c2ccc(O)cc2)c1 (stereo not drawn) | 0.47% |
| CC(=O)N1CCN(C(=O)c2cc(-c3ccc(C)o3)nc3ccccc23)CC1 | 5.42% |
| Cc1nc2c(c(C)nn2-c2ccccc2)c(C)c1C | 15.1% |
| Cc1cc(OCC(=O)N(C)c2c(N)n(Cc3ccccc3)c(=O)[nH]c2=O)c(C(C)C)cc1Cl | 0.25% |
| COc1ccc(C(C(=O)NC2CCCCC2)N(C(=O)c2snc(C(N)=O)c2N)c2ccccc2OC)cc1 (stereo not drawn) | -5.23% |
| CCN(CC(=O)Nc1c(F)cccc1F)C(=O)C1CCC1 | 0.37% |
| CCOC(=O)N1CCN(C(=O)COc2ccc3oc4c(c3c2)CCCC4)CC1 | -0.52% |
| O=C(Nc1cc(-c2ccccc2)nn1-c1ccccc1F)c1ccc([N+](=O)[O-])cc1 | -3.44% |
| CC(C)(C)n1cnnc1Sc1ccc([N+](=O)[O-])cn1 | 39.1% (active) |
| CCOc1cc(/C=N/NC(=O)c2cccc(S(=O)(=O)N3CCOCC3)c2)ccc1OCC(=O)N(C)C | 5.36% |
| CCCNC(=O)c1onc(CSc2ccc(F)cc2)c1C(=O)NC(C)C | -6.69% |
| COc1ccc(-c2csc(Nc3ccc(O)cc3)n2)cc1 | 44.8% (active) |
| CN(CC(=O)NNC(=O)CNC(=O)c1ccccc1Cl)S(=O)(=O)c1ccc(Cl)cc1 | 5.54% |
| NC(=O)NC(=O)C(OC(=O)CCNS(=O)(=O)c1ccccc1)c1ccccc1 (stereo not drawn) | -0.72% |
| CCOC(=O)c1c(C)oc2cc(Sc3ccccc3)c(O)c(O)c12 | 47.9% (active) |
| Cc1nn(CC(=O)Nc2nc3ccccc3s2)c(C)c1[N+](=O)[O-] | 11.3% |
| CSc1ccc(NC(=O)/C=C/C(=O)O)cc1 | 0.81% |
| CCCc1nc2ccccc2c(=O)n1/N=C/c1ccc(O)c(O)c1 | 45.8% (active) |
| Cc1cc(NC(=O)C(C)N2C(=O)c3ccccc3S2(=O)=O)no1 (stereo not drawn) | 12.5% |
| C/C(=N/Nc1ccc(Cl)cc1)c1cnnc(-c2ccccc2)n1 | -2.69% |

| SMILES | inhibition |
| --- | --- |
| C#CCOCCOCCOCCNc1nc(N2CCN(C(=O)CCCCCCCCCCNC(=O)Cn3cc(CCCCCN)nn3)CC2)nc(N2CCN(C(=O)CCCCCCCCCCNC(=O)[C@H](CO)n3cc(CCCSC)nn3)CC2)n1 | 4.11% |
| Cc1csc(NC(=O)CSc2nc(=O)n(CCCN(C)C)c3c2CCC3)n1 | 10.8% |
| COC(=O)c1ccc2ccccc2c1OC1OC(CO)C(O)C(O)C1NC(C)=O (stereo not drawn) | 2.04% |
| OCC[C@H]1C[C@H](O)[C@@H](O)[C@]2(CCCCO2)O1 | 3.4% |
| Cc1ccc(C(=O)N/N=C/c2cccc3ccccc23)cn1 | 0.98% |
| COc1ccc(Cl)cc1NC(=O)CN1CCN(C(=O)N2CCOCC2)CC1 | 1.76% |
| CCOC(=O)[C@H]1[C@H]2COc3ccc(OC)cc3[C@@H]2N2C(=O)c3ccc(F)cc3NC(=O)[C@@]12C | 8.55% |
| COc1ccc(-c2cc(=O)c3c(O)cc(O[C@@H]4O[C@H](CO[C@@H]5O[C@@H](C)[C@H](O)[C@@H](O)[C@H]5O)[C@@H](O)[C@H](O)[C@H]4O)cc3o2)cc1O | 6.25% |
| COc1ccc2cc(S(=O)(=O)Nc3ccccn3)ccc2c1 | 2.15% |
| Cc1oc2c(c1C(=O)N1CCOCC1)C(=O)c1ccccc1C2=O | 49% (active) |
| O=C(N/N=C/c1c(Cl)[nH]c2ccccc12)c1sc2ccccc2c1Cl | -18.9% |
| Cc1ccc(Cn2nnc3c(=O)[nH]c(C4CCN(S(=O)(=O)/C=C/c5ccccc5)CC4)nc32)cc1 | -24.4% |
| COc1ccc(S(=O)(=O)N2CCOCC2)cc1NC(=O)CSc1ncnc2ccccc12 | 38.4% (active) |
| O=C(Cn1c(-c2ccccn2)nc2ccccc21)NCCN1CCOCC1 | 98.3% (active) |
| CN(CC1CCCO1)S(=O)(=O)c1ccc(C(=O)Nc2ccc(F)cc2)cc1 (stereo not drawn) | 2.1% |
| CC(=O)N(C)c1ccc(NC(=O)C(F)(F)F)cc1 | 2.55% |
| O=C(Nc1cc2c3c(c1)CC(=O)N3CCC2)c1ccccc1F | -2.65% |
| Cc1ccc(NC(=O)C(C)OC(=O)Cc2c[nH]c3ccccc23)cc1S(=O)(=O)N1CCOCC1 (stereo not drawn) | 11.7% |
| COc1cccc(CC(=O)Nc2nc(-c3ccc(OC)c(OC)c3)cs2)c1 | -14.6% |
| O=C(c1cc(-c2ccc(Cl)s2)nc2ccccc12)N1CCOCC1 | -12.9% |
| COc1ccc2c(c1)[C@H]1[C@H](CO2)[C@H](c2ccccc2)[C@]2(C)C(=O)Nc3cc(F)c(F)cc3C(=O)N12 | -3.75% |
| CCC1(CC)Cc2ccccc2-c2nc(CCl)[nH]c(=O)c21 | 84.7% (active) |

| SMILES | inhibition |
| --- | --- |
| Cc1ccc([N+](=O)[O-])cc1S(=O)(=O)N1CCCN(C)CC1 | 2.63% |
| COc1ccccc1CC(=O)NCCc1c[nH]c2ccccc12 | 5.81% |
| Cc1cccc(N2CC(C(=O)Nc3ccccc3N3CCCC3)CC2=O)c1C (stereo not drawn) | -3.75% |
| CCN(C(=O)COC(=O)c1sccc1C)c1c(N)n(Cc2ccccc2)c(=O)[nH]c1=O | 13.2% |
| CNC(=S)NNC(=O)c1oc2nc(-c3ccccc3)cc(-c3ccco3)c2c1N | 3.57% |
| O=[N+]([O-])C(=c1ccc2c(c1)N1C3=C(CCCC3)CC3CCCCC31N=2)[N+](=O)[O-] (stereo not drawn) | 35.2% (active) |
| COc1cc(C(=O)NC2CCN(Cc3ccccc3)CC2)cc(Cl)c1OC(C)C | -0.77% |
| CCn1cc(C(=O)NC2CCCCCC2)c(=O)c2cc(S(=O)(=O)N3CCCCC3)ccc21 | 0.56% |
| O=c1[nH]c2ccccc2n2c(-c3ccccc3)nnc12 | 69.1% (active) |
| C=CCOc1c(Br)cc(/C=N\n2nnnc2N)cc1OC | 0.64% |
| CCc1ccc(Nc2n[n+](-c3ccccc3)c(-c3cccc(Cl)c3Cl)s2)cc1 | 5.75% |
| O=C1Nc2c(Br)cc(Br)cc2C1(O)N1CCOCC1 (stereo not drawn) | 71.2% (active) |
| CC1(C)S[C@@H]2[C@H](N=CN3CCCCCC3)C(=O)N2[C@H]1C(=O)O | 1.77% |
| CC1CCC(CN2CCN=C2N(C)C)CC1 (stereo not drawn) | 1.09% |
| CCOc1ccc(C(c2c(C)[nH][nH]c2=O)c2c(C)[nH][nH]c2=O)cc1OCC | 23.6% |
| COc1ccc(NS(=O)(=O)c2ccc(C)c(C(=O)NNC(=O)c3csc(N4CCOCC4)n3)c2)cc1 | -5.75% |
| O=[N+]([O-])c1ccc(Sc2n[nH]c(-c3ccco3)n2)nc1 | 5.75% |
| C#CCOCCOCCOCCNc1nc(N2CCN(C(=O)[C@H](CCCCN)n3cc(CCC(=O)O)nn3)CC2)nc(N2CCN(C(=O)[C@H](CCCCN)n3cc(CC(C)O)nn3)CC2)n1 (stereo partly drawn) | 5.45% |
| Cc1nc2ccccc2c(=O)n1-c1ccc(F)c(NC(=O)c2cccs2)c1 | -6.66% |
| O=C(CCc1[nH]c2ccccc2c1Sc1ccccc1)N(CCO)CCO | 3.25% |
| COc1ccc(Cc2nnc(SCC(=O)N(c3ccccc3)C(C)C)n(N)c2=O)cc1 | -0.68% |
| CCOC(=O)N1CCC(NC(=O)CCc2ccccc2)CC1 | -0.86% |
